In PubChem BioAssay (Tox21):
A number with no mark means an inactive call. Inconclusive results are not listed. A call without a number means that no potency is given here. Calls of active or inactive are those of the source. Unless noted, calls follow the shape of the dose curve; as a rule, active = well fitted curve in the direction sought with a large enough effect in the repeat runs; inconclusive = weak or mixed curves; inactive = no such curve, though single readings can be large; an effect the other way counts as inactive or inconclusive.

Assays:
[1] = qHTS assay to identify small molecule antagonists of the sonic hedgehog signaling (Shh) pathway (AID 1259369; calls by dose curve; also: nearly all actives have a fitted effect of over 45% in size; also: potency is read from the fitted curve at half-maximal effect)
Summary of the method: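 Read-out is luminescence from a firefly luciferase gene controlled by the Gli1 response element, in 3T3Gli1-Luc cells pre-incubated 4hr then exposed to compounds and conditioned medium for 24hr.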

[2] = molecular target: Estrogen receptor beta (Homo sapiens) (UniProt Q92731); assay: qHTS assay to identify small molecule antagonists of the estrogen receptor beta (ER-beta) signaling pathway (AID 1259378; active = well fitted inhibition curve with a large enough effect in the signal ratio in the repeat runs, not every such curve was filed as active; the % refers to the signal ratio)
Summary of the method: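 Antagonist mode: compounds added to beta-lactamase reporter HEK293T ER-beta-UAS cells stimulated with E2 (1nM final), 16 hr at 37C. LiveBLAzer B/G FRET substrate, 2 hours room temperature, fluorescence read-out.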

[3] = qHTS assay to identify small molecule agonists of the androgen receptor (AR) signaling pathway in the presence of an antagonist - cell viability counter screen (AID 1259379);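 also: MDA-kb2 human breast cancer cells carrying an MMTV luciferase reporter; series mostly up to about 92 µM; nearly all actives have a fitted effect of over 25% in size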
Summary of the method: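 Each compound was tested at 15 concentrations on MDA-kb2 cells in the presence of 3.0uM nilutamide. Viability was measured by CellTiter-Fluor fluorescence after a 16 hr incubation at 37C in a CO2-free atmosphere.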

[4] = qHTS assay to identify small molecule antagonists of the estrogen receptor beta (ER-beta) signaling pathway - cell viability counter screen (AID 1259382);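 also: HEK293T cells carrying ER-beta-UAS-bla reporter stimulated with estradiol; series mostly up to about 92 µM; nearly all actives have a fitted effect of over 55% in size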
Summary of the method: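 CellTiter-Glo ATP luminescence measured after the LiveBLAzer read in the same wells; ER-beta-UAS-bla HEK293T cells, 16 hr compound treatment with 1nM 17-beta-estradiol agonist at 37C, 5% CO2.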

[5] = qHTS assay to identify small molecule agonists or antagonists of the thyroid stimulating hormone receptor (TSHR) signaling pathway - wild type cell line counter screen (AID 1259384; calls by dose curve)
Summary of the method: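 Counter screen in untransfected Hek293: compounds (15-point titration, triplicate) plus phosphodiesterase inhibitor Ro20-1724 added after 18 h plating; 30 min RT. Intracellular cAMP via competitive d2/cryptate immunoassay, 1 h incubation.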

[6] = qHTS assay to identify small molecule agonists of the estrogen receptor alpha (ER-alpha) signaling pathway in the presence of an antagonist - cell viability counter screen (AID 1259386);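 also: series mostly up to about 92 µM; cells exposed to compounds for 22 h at 37 °C before the viability read; nearly all actives have a fitted effect of over 30% in size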
Summary of the method: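 Using estrogen-depleted VM7Luc4E2 cells, the 15-concentration compound series was applied together with 10.0nM ICI-182,780 and incubated 22hr at 37C/5% CO2. Cell viability was then scored by CellTiter-Fluor.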

[7] = molecular target: Progesterone receptor (Homo sapiens) (UniProt P06401); assay: qHTS assay to identify small molecule antagonists of the progesterone receptor (PR) signaling pathway (AID 1346795; active = well fitted inhibition curve with a large enough effect in the signal ratio in the repeat runs, not every such curve was filed as active; the % refers to the signal ratio; also: potency is read from the fitted curve at half-maximal effect)
Summary of the method: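 Antagonist mode: compounds tested against 1 nM (final) promegestone stimulation in HEK293T cells expressing PR-UAS-bla reporter, 16 hr at 37C, 5% CO2; beta-lactamase activity detected via B/G FRET substrate after 2 hr at room temperature.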

[8] = qHTS assay to identify small molecule antagonists of the progesterone receptor (PR) signaling pathway - cell viability counter screen (AID 1346798); also: series mostly up to about 92 µM; nearly all actives have a fitted effect of over 50% in size
Summary of the method: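 Counter screen for cytotoxicity: viability of PR-UAS-bla HEK293T cells was measured with CellTiter-Glo luminescence following 16 hr compound exposure in the presence of R5020.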

[9] = qHTS assay to identify small molecule antagonists of the TGF-beta/Smad signaling pathway - cell viability counter screen (AID 1346824); also: nearly all actives have a fitted effect of over 50% in size
Summary of the method: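 Cytotoxicity counter-screen run in the same wells as the beta-lactamase Smad reporter read: CellTiter-Glo luminescence after 30 min at room temperature. HEK 293T SBE-bla cells had 5 hr compound exposure at 37 C with TGF-beta1 (0.25 ng/mL stock).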

[10] = qHTS assay to identify small molecule agonists of the TGF-beta/Smad signaling pathway - cell viability counter screen (AID 1346829); also: top concentration of the series differs between compounds; nearly all actives have a fitted effect of over 45% in size
Summary of the method: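 Cytotoxicity counter screen: CellTiter-Glo luminescence (30 min, room temperature) measured in the SBE-bla HEK 293T reporter wells after 5 hr compound treatment at 37 C and the 2 hr substrate step.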

[11] = qHTS assay to identify small molecule agonists of the TGF-beta/Smad signaling pathway (AID 1346859; active = well fitted activation curve with a large enough effect in the signal ratio in the repeat runs, not every such curve was filed as active; the % refers to the signal ratio; also: series mostly up to about 77 µM)
Summary of the method: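 Reporter line: HEK 293T with stably integrated SBE-controlled beta-lactamase. Compound exposure lasts 5 hr at 37 C and 5% CO2; substrate loading follows for 2 hr at room temperature, with emission read at 460 and 530 nm.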

[12] = qHTS assay to identify small molecule agonists of the estrogen receptor beta (ER-beta) signaling pathway - cell viability counter screen (AID 1259380); also: nearly all actives have a fitted effect of over 30% in size; also: potency is read from the fitted curve at half-maximal effect
Summary of the method: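 Compounds dissolved in DMSO were pin-transferred onto ER-beta-UAS-bla HEK293T cells that had settled 6 hr, and exposure ran 16 hr at 37C. Following the reporter read, CellTiter-Glo luminescence after 30 min at room temperature indicated cytotoxicity.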

[13] = molecular target: Estrogen receptor (Homo sapiens) (UniProt P03372); assay: qHTS assay to identify small molecule agonists of the estrogen receptor alpha (ER-alpha) signaling pathway in the presence of an antagonist (AID 1259383; calls by dose curve; also: top concentration of the series differs between compounds; nearly all actives have a fitted effect of over 15% in size)
Summary of the method: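 Luminescent ERE-luciferase reporter, VM7Luc4E2 cells (endogenous ER-alpha); 10.0nM ICI-182,780 final; 15-point compound titration; 22hr at 37C; ONE-Glo, 30min RT.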

[14] = molecular target: Thyrotropin receptor (Homo sapiens) (UniProt P16473); assay: qHTS assay to identify small molecule antagonists of the thyroid stimulating hormone receptor (TSHR) signaling pathway (AID 1259385; calls by dose curve; also: nearly all actives have a fitted effect of over 20% in size)
Summary of the method: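 Antagonist mode: compound-treated TSHR-expressing HEK293 cells were stimulated with 1.5 ng/mL TSH (final) in presence of Ro20-1724 for 30 min at RT. HTRF cAMP detection after 1 h; each compound tested at 15 concentrations, triplicate.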

[15] = molecular target: Progesterone receptor (Homo sapiens) (UniProt P06401); assay: qHTS assay to identify small molecule agonists of the progesterone receptor (PR) signaling pathway (AID 1346784; calls by dose curve; also: nearly all actives have a fitted effect of over 30% in size)
Summary of the method: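 Cells (PR-UAS-bla HEK 293T, GripTite) were plated in assay medium containing 2% charcoal-stripped FBS and incubated 6 hr. Test compounds in DMSO were added for 16 hr at 37C. FRET substrate was then loaded for 2 hr at room temperature before fluorescence reading.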

[16] = qHTS assay to identify small molecule agonists of the progesterone receptor (PR) signaling pathway - cell viability counter screen (AID 1346799; calls by dose curve; also: nearly all actives have a fitted effect of over 45% in size; also: potency is read from the fitted curve at half-maximal effect)
Summary of the method: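 Cells (PR-UAS-bla HEK293T) are plated at 3,000/well in 2% charcoal-stripped FBS medium, rested 6 hr, dosed and incubated 16 hr at 37C. CellTiter-Glo is then added and luminescence measured after 30 min at room temperature.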

[17] = molecular target: Thyrotropin-releasing hormone receptor (Homo sapiens) (UniProt P34981); assay: qHTS assay to identify small molecule antagonists of the thyrotropin-releasing hormone receptor (TRHR) signaling pathway (AID 1346877; active = well fitted inhibition curve with a large enough effect in the repeat runs, not every such curve was filed as active; also: series mostly up to about 51 µM)
Summary of the method: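 Calcium signal in dye-loaded TRHR/HEK293 cells; compounds added 5 min before TRH (1 nM final); fluorescence monitored 3 min at 1 s steps.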

[18] = molecular target: Thyrotropin-releasing hormone receptor (Homo sapiens) (UniProt P34981); assay: qHTS assay to identify small molecule agonists of the thyrotropin-releasing hormone receptor (TRHR) signaling pathway (AID 1346891; calls by dose curve;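 also: HEK293 cells expressing TRHR with calcium dye readout; series mostly up to about 58 µM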)
Summary of the method: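 Cells: TRHR-Hek293, seeded and incubated 18 h. Dye loading: 2 h at 37 °C. Compound added from DMSO stock by pin tool. Read-out: kinetic calcium fluorescence over 3 min.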

[19] = molecular target: Androgen receptor (Homo sapiens) (UniProt P10275); assay: qHTS assay to identify small molecule agonists of the androgen receptor (AR) signaling pathway in the presence of an antagonist (AID 1259381; calls by dose curve; also: nearly all actives have a fitted effect of over 15% in size)
Summary of the method: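 Plated MDA-kb2 cells (3,000/well) were pre-incubated 5hr, given nilutamide (3.0uM final) or buffer, then dosed with compounds in DMSO at 15 concentrations. Luciferase activity was quantified by luminescence after 16hr at 37C.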

Thyrotropin-releasing hormone receptor (Homo sapiens), sequence (P34981 whole entry, looked up): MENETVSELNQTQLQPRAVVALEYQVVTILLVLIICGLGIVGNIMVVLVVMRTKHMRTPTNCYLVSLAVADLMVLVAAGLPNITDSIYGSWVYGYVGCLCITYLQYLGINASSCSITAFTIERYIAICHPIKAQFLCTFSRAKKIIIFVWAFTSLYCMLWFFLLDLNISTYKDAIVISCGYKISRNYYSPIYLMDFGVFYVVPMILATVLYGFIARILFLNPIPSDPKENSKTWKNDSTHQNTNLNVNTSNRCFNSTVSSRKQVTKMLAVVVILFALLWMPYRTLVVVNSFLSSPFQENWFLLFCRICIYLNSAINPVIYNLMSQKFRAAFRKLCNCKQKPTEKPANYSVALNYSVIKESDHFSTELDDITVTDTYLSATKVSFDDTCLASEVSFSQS
Thyrotropin receptor (Homo sapiens), sequence (P16473 whole entry, looked up): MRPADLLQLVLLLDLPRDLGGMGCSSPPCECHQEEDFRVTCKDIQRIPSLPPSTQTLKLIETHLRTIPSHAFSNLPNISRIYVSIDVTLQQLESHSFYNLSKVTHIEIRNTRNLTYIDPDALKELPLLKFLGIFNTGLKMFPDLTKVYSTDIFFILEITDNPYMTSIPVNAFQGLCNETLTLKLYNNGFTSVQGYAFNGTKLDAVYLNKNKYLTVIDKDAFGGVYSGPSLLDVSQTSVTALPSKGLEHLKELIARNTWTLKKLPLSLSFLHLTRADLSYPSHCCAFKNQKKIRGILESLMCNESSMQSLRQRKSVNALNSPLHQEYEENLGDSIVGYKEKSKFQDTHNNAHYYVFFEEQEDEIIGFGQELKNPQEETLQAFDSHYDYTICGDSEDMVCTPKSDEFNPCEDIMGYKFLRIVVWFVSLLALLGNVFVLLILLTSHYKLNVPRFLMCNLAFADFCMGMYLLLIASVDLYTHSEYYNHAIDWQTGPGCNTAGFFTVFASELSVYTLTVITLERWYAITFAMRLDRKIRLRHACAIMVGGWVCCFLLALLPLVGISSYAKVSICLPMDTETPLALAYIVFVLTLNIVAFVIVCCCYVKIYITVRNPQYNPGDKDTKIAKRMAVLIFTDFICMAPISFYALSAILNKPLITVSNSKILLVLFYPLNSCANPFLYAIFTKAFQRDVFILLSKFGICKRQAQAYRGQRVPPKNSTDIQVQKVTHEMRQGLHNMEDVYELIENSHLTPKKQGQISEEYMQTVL
Progesterone receptor (Homo sapiens), sequence (P06401 whole entry, looked up): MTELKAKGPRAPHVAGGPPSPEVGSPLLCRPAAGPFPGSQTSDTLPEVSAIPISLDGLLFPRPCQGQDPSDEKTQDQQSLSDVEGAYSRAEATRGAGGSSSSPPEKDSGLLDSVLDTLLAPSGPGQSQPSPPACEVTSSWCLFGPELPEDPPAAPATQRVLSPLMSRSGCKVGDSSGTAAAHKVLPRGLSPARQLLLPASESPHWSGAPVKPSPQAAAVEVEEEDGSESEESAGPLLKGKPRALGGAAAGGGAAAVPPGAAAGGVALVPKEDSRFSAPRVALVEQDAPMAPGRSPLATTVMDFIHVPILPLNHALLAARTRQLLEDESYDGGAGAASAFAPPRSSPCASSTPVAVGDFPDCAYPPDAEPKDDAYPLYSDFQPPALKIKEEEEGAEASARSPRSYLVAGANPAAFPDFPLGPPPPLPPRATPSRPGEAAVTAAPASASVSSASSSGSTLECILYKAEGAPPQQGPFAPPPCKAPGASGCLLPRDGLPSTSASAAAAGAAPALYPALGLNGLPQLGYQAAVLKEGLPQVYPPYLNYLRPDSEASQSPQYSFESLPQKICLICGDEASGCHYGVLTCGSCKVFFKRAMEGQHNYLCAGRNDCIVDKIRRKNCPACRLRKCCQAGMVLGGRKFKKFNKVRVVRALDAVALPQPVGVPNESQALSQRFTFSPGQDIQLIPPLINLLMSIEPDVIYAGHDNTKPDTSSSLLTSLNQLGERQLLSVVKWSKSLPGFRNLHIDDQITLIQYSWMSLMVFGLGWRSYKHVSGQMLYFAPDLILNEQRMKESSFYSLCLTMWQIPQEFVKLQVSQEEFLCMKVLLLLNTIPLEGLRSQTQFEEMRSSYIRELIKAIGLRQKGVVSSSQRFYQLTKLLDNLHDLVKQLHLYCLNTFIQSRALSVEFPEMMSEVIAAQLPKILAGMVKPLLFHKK
Estrogen receptor (Homo sapiens), sequence (P03372 whole entry, looked up): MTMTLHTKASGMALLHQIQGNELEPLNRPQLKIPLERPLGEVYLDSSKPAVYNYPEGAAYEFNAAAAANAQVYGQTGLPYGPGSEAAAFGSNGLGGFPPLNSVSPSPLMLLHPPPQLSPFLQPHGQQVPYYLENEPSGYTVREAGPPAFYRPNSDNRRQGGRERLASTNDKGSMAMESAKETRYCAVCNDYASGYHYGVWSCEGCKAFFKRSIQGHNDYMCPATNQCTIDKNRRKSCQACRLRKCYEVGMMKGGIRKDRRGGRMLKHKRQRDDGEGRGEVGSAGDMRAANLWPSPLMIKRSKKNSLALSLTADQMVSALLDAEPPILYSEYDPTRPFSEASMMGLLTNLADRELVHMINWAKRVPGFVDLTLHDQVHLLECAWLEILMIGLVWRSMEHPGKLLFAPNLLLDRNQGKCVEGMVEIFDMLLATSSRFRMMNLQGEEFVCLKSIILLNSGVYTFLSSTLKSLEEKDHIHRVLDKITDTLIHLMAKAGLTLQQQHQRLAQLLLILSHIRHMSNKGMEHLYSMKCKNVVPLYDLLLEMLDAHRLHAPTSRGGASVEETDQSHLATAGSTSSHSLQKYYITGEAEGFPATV
Estrogen receptor beta (Homo sapiens), sequence (Q92731 whole entry, looked up): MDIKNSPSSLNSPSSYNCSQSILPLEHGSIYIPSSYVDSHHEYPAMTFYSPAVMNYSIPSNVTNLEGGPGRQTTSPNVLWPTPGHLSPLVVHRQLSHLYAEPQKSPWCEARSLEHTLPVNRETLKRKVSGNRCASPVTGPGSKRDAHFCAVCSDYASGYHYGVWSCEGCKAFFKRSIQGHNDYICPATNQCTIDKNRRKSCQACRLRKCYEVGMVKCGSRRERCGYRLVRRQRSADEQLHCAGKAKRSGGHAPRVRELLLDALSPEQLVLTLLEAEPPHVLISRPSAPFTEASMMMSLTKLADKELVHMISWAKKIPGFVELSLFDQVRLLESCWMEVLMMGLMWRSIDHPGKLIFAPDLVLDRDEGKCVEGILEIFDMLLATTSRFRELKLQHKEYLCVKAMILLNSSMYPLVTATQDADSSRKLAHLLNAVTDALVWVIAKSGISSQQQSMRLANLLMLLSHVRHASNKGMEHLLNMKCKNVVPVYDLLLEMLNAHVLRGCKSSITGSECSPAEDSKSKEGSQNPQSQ
Androgen receptor (Homo sapiens), sequence (P10275 whole entry, looked up): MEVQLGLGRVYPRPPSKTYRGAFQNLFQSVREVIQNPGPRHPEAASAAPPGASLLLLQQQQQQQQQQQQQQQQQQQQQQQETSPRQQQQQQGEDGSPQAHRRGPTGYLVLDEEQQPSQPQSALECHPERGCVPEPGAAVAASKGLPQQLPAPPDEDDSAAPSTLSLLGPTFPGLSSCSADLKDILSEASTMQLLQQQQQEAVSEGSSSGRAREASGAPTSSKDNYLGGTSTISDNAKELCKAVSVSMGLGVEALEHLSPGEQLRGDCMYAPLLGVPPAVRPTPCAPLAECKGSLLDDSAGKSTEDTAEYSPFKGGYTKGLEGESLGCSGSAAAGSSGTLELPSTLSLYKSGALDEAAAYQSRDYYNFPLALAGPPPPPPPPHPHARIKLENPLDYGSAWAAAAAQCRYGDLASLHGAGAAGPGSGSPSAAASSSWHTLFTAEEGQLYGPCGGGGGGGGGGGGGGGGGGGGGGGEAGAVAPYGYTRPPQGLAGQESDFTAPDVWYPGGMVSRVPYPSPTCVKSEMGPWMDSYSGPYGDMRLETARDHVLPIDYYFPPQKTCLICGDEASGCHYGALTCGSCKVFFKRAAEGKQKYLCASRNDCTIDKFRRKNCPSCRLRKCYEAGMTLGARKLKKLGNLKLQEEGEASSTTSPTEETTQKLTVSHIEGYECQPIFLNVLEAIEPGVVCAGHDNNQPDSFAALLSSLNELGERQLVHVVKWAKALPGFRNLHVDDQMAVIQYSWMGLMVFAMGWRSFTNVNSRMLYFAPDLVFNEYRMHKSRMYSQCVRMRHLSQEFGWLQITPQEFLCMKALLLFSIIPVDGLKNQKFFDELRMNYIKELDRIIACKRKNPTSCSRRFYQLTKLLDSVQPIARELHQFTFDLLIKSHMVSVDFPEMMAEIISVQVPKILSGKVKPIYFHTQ

Row | SMILES | Potency [1] | Potency [2] | Potency [3] | outcome [4] | outcome [5] | Potency [6] | Potency [7] | Potency [8] | outcome [9] | outcome [10] | outcome [11] | Potency [12] | Potency [13] | Potency [14] | Potency [15] | Potency [16] | outcome [17] | Potency [18] | Potency [19]
1 | CC(C)(C)c1ccc(OC(=O)c2ccccc2O)cc1 | inactive | inactive | inactive | inactive | inactive | inactive | inactive | inactive | inactive | inactive | inactive | – | – | – | – | – | – | – | –
2 | O=C(O)C(=O)Cc1c[nH]c2ccccc12 | inactive | – | inactive | inactive | inactive | inactive | inactive | inactive | inactive | inactive | inactive | inactive | inactive | inactive | inactive | inactive | inactive | inactive | –
3 | COc1cc2c(cc1N)oc1ccccc12 | 27.9 µM (active) | inactive | inactive | inactive | – | – | 44.2 µM (active) | inactive | inactive | inactive | inactive | inactive | – | – | – | – | inactive | inactive | –
4 | CCCN(CCC)C(=O)C(CCC(=O)O)NC(=O)c1ccccc1 (stereo unspecified) | inactive | – | inactive | inactive | – | – | inactive | inactive | inactive | inactive | inactive | – | – | – | inactive | inactive | inactive | inactive | –
5 | C1CCOC1 | inactive | – | inactive | inactive | inactive | inactive | – | inactive | inactive | inactive | inactive | inactive | – | inactive | – | inactive | inactive | inactive | –
6 | CC(=O)Nc1ccc(C)c(Cl)c1 | inactive | – | inactive | inactive | inactive | inactive | – | inactive | inactive | inactive | inactive | inactive | – | inactive | inactive | inactive | inactive | inactive | –
7 | O=Cc1ccc(O)c(O)c1O | 26.6 µM (active) | – | – | – | inactive | – | – | inactive | inactive | inactive | inactive | inactive | – | inactive | inactive | inactive | inactive | inactive | inactive
8 | CCCCCCCCCCCCOCCOS(=O)(=O)O | inactive | – | inactive | – | inactive | inactive | – | inactive | inactive | inactive | inactive | 48.6 µM (active) | inactive | – | inactive | 27.3 µM (active) | – | – | –
